aSyn UTR act – Activators via SNCA 5'UTR binding, MLPCN; activity score, % (tested at 7.5 µM), hits read low; actives 7.1% (n = 300,000); alpha-synuclein 5'UTR reporter, activators screen; in the data active means activity score below about -60%
The depositor's hits bear a star. Only a sample is shown.

For Nc1nc(COc2ccc(Cl)cc2)cs1 the results were aSyn UTR act -93*.
Screening Cc1cc(C)n(-c2ccc(C(=O)Nc3ccc4c(c3)OCCO4)cc2)n1 returned aSyn UTR act -101*.
Screening O=C(O)c1cc(NN=C2CCN(Cc3ccccc3)CC2)ccc1Cl returned aSyn UTR act -202*.
For CCC(Sc1nc2ccccc2c(=O)[nH]1)C(=O)Nc1ccc(C(C)=O)cc1 (centres undefined) the results were aSyn UTR act -79*.
Cc1oc(-c2ccc3c(c2)OCCO3)cc1C(=O)O was read as aSyn UTR act -135*.
COCCCNC(=S)NNC(=S)Nc1ccc(F)cc1F was read as aSyn UTR act -106*.
Screening COc1ccc(/C=C(\C#N)C(=O)OC2CCOC2=O)cc1 (centres undefined) returned aSyn UTR act -84*.
For Cc1ccccc1OCC(=O)NC1CCCCCCC1 the results were aSyn UTR act -65*.
`COc1ccccc1Nc1nc2ccccc2[nH]1` gave aSyn UTR act -120*.
Screening CC(=O)CSc1ncnc2c1oc1ccccc12 returned aSyn UTR act -65*.
For O=C(/C=C/c1ccc(Cl)cc1)N1CCOCC1 the results were aSyn UTR act -76*.
Cc1cccc(-n2ncc3c(N4CC(C)CC(C)C4)ncnc32)c1 (centres undefined) was read as aSyn UTR act -109*.
COc1ccc2[nH]c(=O)c(CNc3ccccc3)cc2c1 was read as aSyn UTR act -167*.
`Cc1nnsc1SCCNC(=O)Nc1ccc(Cl)cc1` gave aSyn UTR act -98*.
For O=S(=O)(c1ccc2c(c1)C(=NO)c1cc(S(=O)(=O)N3CCCCC3)ccc1-2)N1CCCCC1 the results were aSyn UTR act 96.
Screening Clc1ccc(-n2ncc3c(NCc4cccs4)ncnc32)cc1 returned aSyn UTR act -249*.
Screening Nc1cccc2c1C(=O)N(CCOc1ccc(F)cc1)C2=O returned aSyn UTR act -118*.
Screening COc1ccc2cc(CN(CC3CCCO3)C(=O)Nc3ccccc3OC)c(=O)[nH]c2c1 (centres undefined) returned aSyn UTR act 66.
CC(C)c1cc(C(=O)Nc2cccnc2)no1 was read as aSyn UTR act -85*.
For CC1=NNC(=O)/C1=C\c1cn(-c2ccccc2)nc1-c1ccc(Cl)cc1 the results were aSyn UTR act 98.
`O=c1cc(-c2ccc(Cl)cc2)[nH]c2ccccc12` gave aSyn UTR act -69*.
`O=c1/c(=C\c2ccc3c(c2)OCO3)sc2n1CCCN=2` gave aSyn UTR act -83*.
For O=C(N/N=C1/CC2C=CCC12)c1ccc(Br)o1 (centres undefined) the results were aSyn UTR act -83*.
CCOc1ccc2nc(NS(=O)(=O)Cc3ccccc3)sc2c1 was read as aSyn UTR act -66*.
For Cn1nc(C(F)(F)F)cc1-c1ccc(S(N)(=O)=O)s1 the results were aSyn UTR act -123*.
Screening COc1cc(/C=N/NS(=O)(=O)c2ccc(C)cc2)ccc1OCc1cccc(C(=O)O)c1 returned aSyn UTR act 90.
Screening CCCCC(=O)Nc1ccc2c(c1)nc1n2CCSC1 returned aSyn UTR act -84*.
For O=C(c1cc(-c2ccc(Cl)cc2Cl)on1)N1CCCCCC1 the results were aSyn UTR act -71*.
COc1cccc(-c2cc(C(=O)N3CCc4ccccc4C3)[nH]n2)c1 was read as aSyn UTR act -68*.
Screening CC/C(=N\Nc1nncc2ccccc12)c1ccc(F)cc1 returned aSyn UTR act -190*.
`Cc1ccc2nc(SC(C)C(=O)N3CCCC3)[nH]c2c1` (centres undefined) gave aSyn UTR act -75*.
`CN=C1S/C(=C\c2ccc(N3CCOCC3)c(F)c2)C(=O)N1C` gave aSyn UTR act -76*.
CCCn1c(NCc2cc(OC)ccc2OC)nc2ccccc21 was read as aSyn UTR act -98*.
`CCc1ccc(OCC(=O)O/N=C(\N)c2cccnc2)cc1` gave aSyn UTR act -83*.
Screening O=C(Nc1nc(-c2cccc3ccccc23)cs1)c1ccc2c(c1)S(=O)(=O)c1ccccc1C2=O returned aSyn UTR act -143*.
COc1ccc(NN=Nc2ccc([N+](=O)[O-])cc2)cc1 was read as aSyn UTR act -240*.
For CCCCC(=O)Nc1cc2nn(-c3ccc(OC)cc3)nc2cc1C the results were aSyn UTR act -67*.
For C#CCSc1ncc(-c2ccccc2)cn1 the results were aSyn UTR act -101*.
Screening Cc1ccc(C(=O)NC(=S)Nc2cccnc2Cl)cc1 returned aSyn UTR act -138*.
`O=c1oc2ccccc2cc1-c1nc(-c2ccccc2)no1` gave aSyn UTR act -131*.
O=C(Nc1ccccc1Cl)c1cc2ccccc2o/c1=N\O was read as aSyn UTR act -121*.
`O=c1oc(Nc2ccccc2Cl)nc2ccccc12` gave aSyn UTR act -91*.
For COc1cccc(NC(=O)C(=O)NCCCN2CCCC2=O)c1 the results were aSyn UTR act -65*.
CCC(C)Nc1nc(N)c([N+](=O)[O-])c(NCc2ccccc2)n1 (centres undefined) was read as aSyn UTR act 65.
`Cc1ccc(N=C/C(C(=O)C(F)(F)F)=C(\O)c2ccco2)cc1Cl` gave aSyn UTR act -184*.
COCCn1c(C)cc(C(=O)COC(=O)c2ccc(Cl)c(S(N)(=O)=O)c2)c1C was read as aSyn UTR act -103*.
`Cc1cc(C)c2nc(NC(=O)c3cc(C)on3)sc2c1` gave aSyn UTR act -89*.
`COc1cc(CNc2ccc3c(c2)CCC3)cc(OC)c1O` gave aSyn UTR act -226*.
For Cc1nc2sc(C(=O)Nc3ccccc3)c(N)c2c(C)c1[N+](=O)[O-] the results were aSyn UTR act -79*.
Screening O=C(O)c1ccc(-c2nc(-c3ccccc3)cs2)cc1 returned aSyn UTR act -140*.
`Cc1cccc(NC(=O)c2cnc3sccn3c2=O)n1` gave aSyn UTR act -116*.
Clc1ccc(Nc2nc3cccnc3s2)cc1 was read as aSyn UTR act -144*.
Screening CCCCNC(=O)Nc1ccc(C2SCCS2)cc1 returned aSyn UTR act -91*.
For C=COCCNC(=O)Nc1ccc(Cl)c(Cl)c1 the results were aSyn UTR act -127*.
Screening CCCS(=O)(=O)c1nc(S(=O)(=O)c2ccc(Cl)cc2)c(N2CCC(O)CC2)s1 returned aSyn UTR act -95*.
`CCOc1cccc(C(=O)NC2CCCCC2)c1` gave aSyn UTR act -67*.
COc1ccc(C2N=C(c3ccccc3)NO2)cc1OC (centres undefined) was read as aSyn UTR act -142*.
Screening O=c1[nH]c(-c2ccc(O)cc2)nc2scc(-c3cccs3)c12 returned aSyn UTR act -138*.
CC(/C=N/NC(=O)c1cc(-c2ccncc2)nc2ccccc12)=C\c1ccco1 was read as aSyn UTR act 86.
For O=C(Cc1ccccc1)Nc1ccc(SC(F)F)cc1 the results were aSyn UTR act -130*.
`COc1ccc(-n2nc(N)c(C(N)=O)n2)cc1` gave aSyn UTR act -68*.
`Cc1cccc(NC(=O)Nc2ccc3c(c2)CCC3)c1` gave aSyn UTR act -116*.
For COCc1cc(C)nc2sc(C(=O)Nc3cccc(OC)c3)c(N)c12 the results were aSyn UTR act -192*.
`CN=C1S/C(=C\c2ccc(N3CCCC3)c(F)c2)C(=O)N1C` gave aSyn UTR act -139*.
For O=c1sc2ccccc2n1CCOc1ccccc1 the results were aSyn UTR act -133*.
`OCCCNc1cc(-c2ccnc(Nc3cccc(Cl)c3)n2)ccn1` gave aSyn UTR act 110.

Screening results from PubChem.
